Bioassay records from PubChem BioAssay.
The list is not random: actives were taken first. Their share in the collection is about 4.8%.
IL1B secr inh: qHTS for Inhibitors of Inflammasome Signaling: IL-1-beta AlphaLISA Primary Screen | THP-1 LPS/ATP IL-1B secretion, AlphaLISA, 16 h; hits give low values | activity change, % at 57.5 µM | 360,000 compounds, 4.7% hits | AID 743279, 2014; in the data active = activity change below about -50%; inconclusive = mostly about -30% to -49%; note: % is set by controls: 0 for no effect and ±100 for the full control effect
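THP-1 cells pretreated 1 hr with compounds (up to 57.5 uM final), then stimulated with LPS (250 ng/mL final) plus ATP (1.25 mM final); secreted IL-1B measured by AlphaLISA after 16 hr, decreased signal indicating inhibition.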
ATXN viability: Viability Counterscreen for Primary qHTS for Inhibitors of ATXN expression. S2 cells (HEK-293 line with an ATXN2-luciferase reporter) viability, CellTiter-Fluor protease fluorescence, 24 h. Potency, µM (doses to about 56.7 µM), actives largely listed as cytotoxic. 400,000 compounds, 0.49% hits. AID 651635, 2014; note: potency is the fitted concentration of half-maximal effect; nearly all actives have a fitted effect of over 40% in size
USP2a block: qHTS Assay for Inhibitors of Ubiquitin-specific Protease USP2a Using CHOP2 as the Reporter | Ubiquitin carboxyl-terminal hydrolase 2 (Homo sapiens), O75604 | USP2 core, Ub-CHOP2 coupled fluorogenic reporter, 485/531 | Potency, µM (highest dose often 38.3 µM), without a hit: at the top dose activity change, negative = inhibition, hits mostly inhibitors | 330,000 compounds, 0.01% hits | AID 463254, 2010;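 note: potency is the fitted concentration of half-maximal effect; plate controls were DMSO wells for no effect and full inhibition by NEM control for full effect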
Target sequence (O75604 whole entry, looked up): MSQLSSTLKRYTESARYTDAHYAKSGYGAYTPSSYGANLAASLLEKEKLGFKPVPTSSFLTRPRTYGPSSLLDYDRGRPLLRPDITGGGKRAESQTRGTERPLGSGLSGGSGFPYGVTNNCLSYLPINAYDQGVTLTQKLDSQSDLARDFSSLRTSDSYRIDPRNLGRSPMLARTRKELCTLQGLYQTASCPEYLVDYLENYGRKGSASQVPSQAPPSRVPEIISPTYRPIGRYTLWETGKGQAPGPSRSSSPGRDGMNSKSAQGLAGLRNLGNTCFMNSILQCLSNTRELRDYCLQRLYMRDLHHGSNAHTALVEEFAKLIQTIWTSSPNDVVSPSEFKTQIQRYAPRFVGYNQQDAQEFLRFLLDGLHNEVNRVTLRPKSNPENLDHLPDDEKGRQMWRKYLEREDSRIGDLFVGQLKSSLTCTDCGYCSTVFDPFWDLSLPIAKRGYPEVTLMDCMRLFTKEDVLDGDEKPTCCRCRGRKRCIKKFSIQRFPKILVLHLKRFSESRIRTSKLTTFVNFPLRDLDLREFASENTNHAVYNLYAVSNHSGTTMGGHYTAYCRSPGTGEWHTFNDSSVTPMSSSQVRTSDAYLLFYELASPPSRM
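Cell-free coupled assay: 10nM USP2 core preincubated 30min RT with compound in Tris-HCl pH 8.0/CaCl2/CHAPS buffer, then 25nM Ub-CHOP2 and 25nM reporter substrate; fluorescence (Ex 485/Em 531) read after 60min RT, normalized to NEM inhibition, concentration-response curves fitted.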
ATXN2 expr inh: Primary qHTS for Inhibitors of ATXN expression; HEK-293 ATXN2-luciferase reporter, luminescence, 24 h; 360,000 compounds, 0.72% hits; AID 1745845, 2022; Potency, µM (doses to about 57 µM), inactives show top-dose activity change, negative = inhibition, usual class: inhibitors; note: potency is the fitted concentration of half-maximal effect; % is set by controls: 0 for no effect and ±100 for the full control effect; nearly all actives have a fitted effect of over 55% in size
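qHTS (up to 57 uM final) was run with 24 h compound exposure of reporter cells at 37 °C. Each well was multiplexed: SteadyGlo luminescence measured ATXN2-luciferase expression after a fluorogenic Gly-Phe-AFC viability readout (25 uM final).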
USP1 inh: Inhibitors of USP1/UAF1: Primary Screen; recombinant USP1/UAF1, Ub-Rhodamine cleavage fluorescence; Potency, µM (top dose mostly 57.1 µM), inactives show at the highest dose activity change, negative = inhibition, hits mostly inhibitors; 390,000 compounds, 0.23% hits; note: potency is the fitted concentration of half-maximal effect; % is set by controls: 0 for no effect and ±100 for the full control effect; nearly all actives have a fitted effect of over 60% in size
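USP1/UAF1 complex at 1 nM was preincubated with compound for 15 min at room temperature, then Ub-Rho substrate (150nM final) was added. Fluorescence (480/540 nm) was read kinetically, 6 reads every 60 seconds.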
* hit, by the source's call; i = inactive; ? = inconclusive; . = no result shown; ! = not active in a repeat; [ ] = another dose, or the depositor's remark. Unless noted, calls come from the whole dose curve; as a rule, active = well fitted curve in the direction sought with a large enough effect; inconclusive = small, poorly fitted or top-dose-only effect, or another doubt; inactive = no such curve, though single readings can be large; an effect the other way counts as inactive or inconclusive.

SMILES	IL1B secr inh	ATXN viability	USP2a block	ATXN2 expr inh	USP1 inh
CCN1CCCC1CN(Cc1cc2ccc(C)cc2[nH]c1=O)C(=S)Nc1ccc(OC)cc1OC (stereo not drawn)	-52*	i	3%	12%	0%
CCN(C(=O)CSc1nc2ccccc2n1CC(=O)Nc1ccccc1C)c1ccccc1	.	i	.	-9%	-18%
CCc1ccc(Oc2ncnc(N)c2[N+](=O)[O-])cc1	-86*	i	4%	6%	-16%
CC(=O)Nc1cccc(-n2c(=O)n(C3CC3)c(=O)c3c(Nc4ccc(I)cc4F)n(C)c(=O)c(C)c32)c1	.	.	.	-6%	.
COc1ccc(-c2nc3ccccc3nc2-c2ccccc2)cc1OC	-62*	i	4%	-14%	-8%
CCCCc1c(-c2ccccc2OC)ncn1Cc1ccc(-c2ccccc2)cc1	?	.	.	25µM*	.
CCCC(=O)N1CCC1(C)C(=O)Nc1ccc2c(c1)CCN2C(C)=O (stereo not drawn)	2	i	.	1%	.
Cn1c(=O)c(Nc2ccc(Cl)cc2)c2c3c(cccc31)C(=O)c1ccccc1-2	-2	.	?	-25%	10µM*
CCC1(C2CCN(Cc3ccc(C)s3)CC2)NC(=O)N(CC2COc3ccccc3O2)C1=O (stereo not drawn)	.	i	.	.	.
O=C(NCCN1C(=O)S/C(=C/c2ccccc2)C1=O)C1CCCN1C(=O)c1cccs1 (stereo not drawn)	-24	i	2%	-1%	-21%
CO[C@H]1C[C@H](O[C@H]2[C@H](C)O[C@@H](O[C@@H]3/C(C)=C/C[C@@H]4C[C@@H](C[C@]5(C=C[C@H](C)[C@@H](C6CCCCC6)O5)O4)OC(=O)[C@@H]4C=C(C)[C@@H](O)[C@H]5OC/C(=C\C=C\[C@@H]3C)[C@]54O)C[C@@H]2OC)O[C@@H](C)[C@@H]1O	.	3.2µM*	.	.	.
Cc1ccc(C)c(C(=O)Nc2nc3ccccc3[nH]2)c1	5	i	0%	-18%	-8%
CCOC(=O)C1=C(C)N=c2s/c(=C\c3ccncc3)c(=O)n2C1c1ccc2c(c1)OCO2 (stereo not drawn)	-67*	i	-10%	-8%	-17%
COC(=O)[C@@]1(Cc2ccc(F)cc2)[C@H]2c3cc(C(=O)N4CCCC4)n(CCc4ccc(OC)c(Br)c4)c3C[C@H]2CN1C(=O)c1ccccc1	-67*	?	.	-26%	.
CCCCC(=O)N1C(C)CCC1C (stereo not drawn)	-7	i	.	.	-15%
COCCn1c(C)cc(C(=O)CSc2nc(C)cc(C)c2C#N)c1C	-52*	i	-1%	-11%	-11%
COc1cc(=O)n2c(c1C(=O)NC(C)c1ccco1)CCN(Cc1cc(C)ccc1C)CC2 (stereo not drawn)	.	i	.	.	.
O=C(NCCCN1CCOCC1)c1ccc(Sc2ccccc2Cl)c([N+](=O)[O-])c1	-52*	i	-2%	-14%	-25%
CCC(=O)N[C@@H]1c2ccccc2C2(CCN(Cc3cnc(N(C)C)s3)CC2)[C@H]1OC	.	i	.	.	.
CC(Oc1ccc(Cl)cc1Cl)C(=O)NCCC1=CCCCC1 (stereo not drawn)	-57*	i	-1%	0%	-8%
CCOC(=O)c1c(CSc2cccs2)n(C)c2cc(Br)c(O)c(CN(C)C)c12	-54*	i	-5%	-32%	-10%
Fc1ccc2[nH]c3c(NCc4ccccc4)ncnc3c2c1	-86*	i	3%	?	-4%
NNc1nccc(Nc2ccccc2C(=O)O)n1	-67*	i	4%	-7%	-11%
CCCCn1c(N)c(N(CCOC)C(=O)c2cccc(-n3cnnn3)c2)c(=O)[nH]c1=O	4	i	-1%	5%	-15%
COc1ccc(OC)c(CN2CCC(CNC(=O)Nc3cccc(Cl)c3)CC2)c1	0	?	-4%	.	-22%
SMILES	IL1B secr inh	ATXN viability	USP2a block	ATXN2 expr inh	USP1 inh
S=C(NCCc1ccccc1)NC1CC2CCC(C1)N2Cc1ccccc1 (stereo not drawn)	-60*	i	0%	-26%[11.3 µM]	?
Cc1ccc(S(=O)(=O)c2nnn3c2nc(N2CCN(c4cccc(C)c4C)CC2)c2ccccc23)cc1C	.	.	.	.	8%
Cc1ccc(-c2cc3ncc(C(=O)c4cc([N+](=O)[O-])ccc4O)cn3n2)cc1	.	i	.	-20%	-24%
CSc1nc(N)nc(SCC(=O)Nc2ccc(Cl)cc2)c1C#N	-78*	i	3%	1%	-10%
Cc1nc(N2CCCC2)c2c(C(=O)Nc3cccc(C)c3C)c(C)oc2n1	.	.	.	.	-29%
O=C(Nc1cc(Sc2ccccn2)cc([N+](=O)[O-])c1)c1ccc(Cl)cc1	-66*	i	2%	-1%	-3%
CCCn1c(SCC(O)c2ccccc2)nc2ccccc21 (stereo not drawn)	.	.	.	.	-7%
COc1cc2[nH]c(=O)n(CCCC(=O)N(C)Cc3ccccc3)c(=O)c2cc1OC	.	?	.	-4%	-18%
CC(=O)Nc1ccc(-c2csc(N/N=C(/C)c3ccccc3)n2)cc1	-70*	i	-2%	-7%	-7%
CCCCCCCC/C=C/C(=O)O	.	i	.	11%	.
CCOC(=O)c1c(C)[nH]c(C)c1C(=O)COC(=O)c1cc2ccccc2cc1O	-67*	i	-9%	-18%	-27%
O=C(NCC1COc2ccccc2O1)c1ccccc1 (stereo not drawn)	-10	i	1%	40%	-14%
CC(C)c1cccc(C(C)C)c1NC(=O)CCl	-83*	i	4%	-26%	-6%
O=C1C(F)=CC(COC(c2ccccc2)(c2ccccc2)c2ccccc2)OC1n1cc(F)c(=O)[nH]c1=O (stereo not drawn)	-101*	3µM*	.	3.4µM*	?
O=C(CN1C(=O)CSc2ccc(S(=O)(=O)N3CCOCC3)cc21)NCCCN1CCCCC1	12	i	6%	11%	-14%
O=C([C@@H]1C[C@@H](Sc2nc3ccccc3[nH]2)CN1CC1CCCCC1)N1CCOCC1	.	i	.	.	.
Cc1ccc(-c2noc(C(C)NS(=O)(=O)c3ccc(C)cc3)n2)cc1 (stereo not drawn)	.	?	.	-16%	?
CCN(CC)CCNC(=S)Nc1ccc2nc(N3CCN(C)CC3)cc(C)c2c1	-51*	?	1%	-18%	-20%
Cc1cccc(N=Nc2cnc(N)s2)c1	-65*	i	0%	55%	-8%
Cc1cccc(C(O)c2ncc(-c3ccc(F)cc3)[nH]2)c1C (stereo not drawn)	-20	i	.	3%	.
CN(C)/C=C/c1c([N+](=O)[O-])c2ccc(O)cc2n1-c1ccccc1	-86*	?	-2%	0%	-10%
NS(=O)(=O)c1cccc(NC(=S)NC(=O)C23CC4CC(CC(C4)C2)C3)c1	-86*	i	-1%	45%	-17%
O=C1c2cccc3cc([N+](=O)[O-])cc(c23)C(=O)N1/N=C/c1ccc(O)cc1O	-96*	i	0%	-32%	-14%
COc1ccc(Cl)cc1-c1cc(C(=O)Nc2ccc(C)c(NS(C)(=O)=O)c2)[nH]n1	?	16µM*	.	22µM*	.
